Bioassay records: PubChem, Sanford-Burnham Center for Chemical Genomics
Sampled rows, rich in hits. Any-hit rate of the full collection: about 4%.
HIF-2a inh: inhibitors of HIF-2a. 360,000 tested, 0.72% active. 786-0 RCC cells HIF-2a reporter, luciferase luminescence, overnight. inhibition, % at 18.8 µM;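 active = inhibition of the luminescence signal of 40% or more relative to plate controls, in a single-dose primary screen at 18.75 µM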
KKLEB tox: CF airway cell cytotoxicity counter-screen | 360,000 tested, 0.36% active | KKLEB CF airway cells viability, ATPlite luminescence, overnight; hits give low values; cells stimulated with P. aeruginosa culture filtrate | AID 602141 | activity change (cytotoxicity), % at 5 µM;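 active = corrected activity change at or below -50% at 5 µM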
TROY NFkB inh: TROY signaling inhibition; Q293 LMP1-TROYcd NF-kB luciferase reporter, 4 h; inhibition, % at 10 µM; 360,000 tested, 0.98% active; AID 1347056;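 active = compounds whose plate-normalised and pattern-corrected inhibition of the luciferase reporter signal at the single screening dose is 50% or more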
CF NFkB inh: inhibitors of cystic fibrosis induced NF-kB; KKLEB NF-kB-GFP reporter, PAF-induced, GFP fluorescence overnight; inhibition, % at 5 µM; AID 588850; 360,000 tested, 0.86% active;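 active = at least 50% inhibition at 5 µM, scaled per plate between neutral and stimulator controls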;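 note: PAF is a Pseudomonas aeruginosa culture filtrate used as stimulus; plate controls were PAF-stimulated DMSO wells for no effect and unstimulated DMSO wells for full effect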
Peg3 promoter: Peg3 promoter activity inhibition; AID 588405; HeLa PEG-Prom luciferase reporter, luminescence, overnight; inhibition, % at 20 µM; 360,000 tested, 1.7% active;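 active = inhibition of at least 50% at 20 µM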
TWEAK-Fn14 inh: inhibitors of TWEAK-Fn14 interaction signaling; inhibition, % at 10 µM; AID 1159606; TWEAK-stimulated Fn14 reporter cells, luciferase luminescence, 8 h; 360,000 tested, 2% active; in the data active = inhibition above about 50%
CF NFkB inh conf: confirmation of cystic fibrosis induced NF-kB inhibitors | shares compounds with CF NFkB inh | KKLEB CF airway cells, PAF-induced NF-kB-GFP fluorescence, overnight | inhibition, % at 5 µM | 1,300 tested, 64% active | AID 602472; in the data active = inhibition above about 40%;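 note: stimulus PAF is a Pseudomonas aeruginosa filtrate and not platelet activating factor; plate controls were DMSO wells with stimulus for no effect and unstimulated DMSO wells for full effect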
* = called active by the depositor; . = no result shown.

SMILES | HIF-2a inh | KKLEB tox | TROY NFkB inh | CF NFkB inh | Peg3 promoter | TWEAK-Fn14 inh | CF NFkB inh conf
COc1ccc(Cl)cc1NC(=O)c1nnn(CC(=O)Nc2ccc(OC)c(OC)c2)c1N | -1 | -24 | 4 | 50* | 22 | -33 | 4
COc1ccc(/C=N/NC(=O)c2cc3c(OC)ccc(OC)c3[nH]2)cc1O | -8 | -2 | -33 | 12 | -3 | 6 | .
CCCCC(=O)Nc1cc2nn(-c3ccc(OC)cc3)nc2cc1C | -97 | -5 | -33 | 7 | -84 | -43 | .
O=C1OC(c2ccccc2)(c2cc(Br)ccc2O)c2ccccc21 (stereo not given) | 32 | -20 | 74* | 75* | 104* | 56* | 49*
COc1ccc(S(=O)(=O)N2CCCC2CNC(=O)C(=O)Nc2ccc(C)cc2)cc1 (stereo not given) | -4 | 6 | -18 | 1 | -1 | 0 | .
O=C(NCc1nc(-c2ccc(C(F)(F)F)cc2)no1)Nc1cc(Cl)cc(Cl)c1 | -17 | -30 | 44 | 55* | 52* | -15 | 50*
CC(C)C1C(=O)N(Cc2cn(Cc3ccco3)nn2)CCS(=O)(=O)N1Cc1ccc(-c2ccc(F)cc2)cc1 (stereo not given) | -32 | 13 | -2 | 56* | 21 | 16 | 35
O=C(N[C@@H]1CC[C@@H](CCNC(=O)C2CCOCC2)O[C@@H]1CO)c1ccncc1 | 11 | . | . | . | . | . | .
CCS(=O)(=O)N1CCN(c2ccc([N+](=O)[O-])c(NCc3ccccc3)c2)CC1 | 12 | -5 | -16 | -7 | 18 | -7 | .
COc1ccc(OC)c(-c2nnc3n2N=C(c2ccc(OC)c(OC4CCCC4)c2)CS3)c1 | 25 | -21 | 47 | 66* | 13 | 13 | 71*
Cc1ccc(CN2C(=O)C(C)Oc3ccc(C)cc32)cc1 (stereo not given) | 10 | 4 | -10 | -22 | -5 | 14 | .
Cc1nn(-c2ccccc2)c(C)c1/C=N/NC(=O)c1cc(C(C)(C)C)[nH]n1 | 9 | 7 | -7 | 13 | 8 | -1 | .
O=C(Oc1cc2oc(=O)cc(-c3ccccc3)c2cc1Cl)C1CCCCC1 | -4 | -17 | 44 | 64* | 2 | 21 | 87*
O=C(Nc1nnc(C(F)(F)F)s1)c1ccc(Br)s1 | -240 | -20 | 16 | 54* | -180 | 28 | 83*
CCOC(=O)N1CCc2c(sc(NC(=O)CN3CCOCC3)c2C(=O)Nc2ccccc2)C1 | 18 | -9 | 6 | 57* | 24 | 23 | -1
CC(C)(C)SCCNC(=O)c1ccccc1 | -148 | 2 | -53 | -17 | -137 | 6 | .
COc1ccc(Cc2nnc(SCC(=O)NCCc3ccccc3)o2)cc1 | 10 | 8 | 2 | 0 | 15 | 7 | .
Nc1nc(N)nc(-c2ccc(Cl)c(Cl)c2)n1 | -233 | -12 | -3 | 79* | -302 | 60* | 91*
Clc1ccc(Cn2ncc3c(N4CCN(c5ccccc5)CC4)ncnc32)cc1 | -29 | -36 | 81* | 91* | 92* | 102* | 100*
O=C1C(=Cc2ccccc2[N+](=O)[O-])Cc2ccccc21 | 31 | -48 | 12 | 89* | 100* | 95* | 85*
COC(=O)[C@@]12C[C@@H](CC(=O)NCc3cccc(C(F)(F)F)c3)C(=O)N(Cc3ccc4c(c3)OCO4)C1=CCC(C)(C)C2 | -2 | . | . | . | . | . | .
O=C1[C@H](Cc2ccccc2)NCCCC[C@H](c2ccc(Cl)cc2)N1Cc1ccccc1 | 16 | -38 | 9 | 59* | 32 | -6 | 39
COc1cccc(-c2cnc3c(NC=O)cc(-c4ccc(OC)cc4OC)cn23)c1 | -10 | -40 | 12 | 63* | -11 | 21 | 76*
CCn1ncc(Br)c1C(=O)Nc1c(C)nn(Cc2c(F)c(F)c(F)c(F)c2F)c1C | 12 | 12 | -12 | -10 | 5 | 9 | .
Fc1cccc(Cc2c(-c3cccc(Cl)c3)nc3c4ccccc4ccn23)c1 | -70 | 0 | -40 | -7 | -77 | -29 | .
COc1cccc(CNC(=O)CN2c3cccc4cccc(c34)S2(=O)=O)c1 | -22 | 2 | -25 | -18 | -12 | 1 | .
CCOC(=O)N1CCC(NC(=O)c2ccc3c(c2)N=C(C)c2c(C)ccc(C)c2S3)CC1 | 24 | -18 | 20 | 57* | 21 | 4 | 58*
COCCN(C(=O)COC(=O)c1ccc(C=O)cc1)c1c(N)n(Cc2ccccc2)c(=O)[nH]c1=O | 3 | -8 | -7 | -5 | 19 | -4 | .
CN(CC(=O)Nc1ccccc1Cl)C(=O)COC(=O)c1nc(Cl)c(Cl)c(Cl)c1Cl | 38 | -42 | 54* | 87* | 105* | 86* | -100
